# Bioassay records (PubChem BioAssay)
# A selection: hits, their analogues and other compounds. The true share with any hit is near 6.2%.
# HT1080 IDH1KD tx = toxicity to HT-1080 IDH1 knockdown cells (counter line); 360,000 tested, 2% active; Potency, µM (highest dose often 46.1 µM), most hits filed as cytotoxic; HT-1080 IDH1 knockdown viability, ATP luminescence, 48 h; AID 686971
#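 Cytotoxicity counter-line: IDH1KD HT-1080, 48 h, CellTiter-Glo. Curves classed by r2, magnitude and activity.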
# HT1080NT lethal = kills 2HG-producing HT-1080-NT fibrosarcoma cells. HT-1080-NT fibrosarcoma viability, CellTiter-Glo ATP luminescence, 48 h. Potency, µM (top dose mostly 46.1 µM), usual class: cytotoxic. 360,000 tested, 1.6% active;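 note: NT is the 2HG producing partner of a matched IDH1 knockdown line; nearly all actives have a fitted effect of over 55% in size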
#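 Luminescent CellTiter-Glo readout after 48 hours of compound exposure at 37 degrees C defined viability of HT-1080-NT cells. Activity was normalized to DMSO wells and cell-free media wells; concentration-response curves were fitted and assigned curve classes.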
# ATXN2 expr inh = inhibitors of ATXN2 expression | 360,000 tested, 0.72% active | Potency, µM (series often up to 57 µM), most hits filed as inhibitors | AID 1745845 | HEK-293 ATXN2-luciferase reporter, luminescence, 24 h; note: nearly all actives have a fitted effect of over 55% in size
#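 qHTS (up to 57 uM final) was run with 24 h compound exposure of reporter cells at 37 °C. Each well was multiplexed: SteadyGlo luminescence measured ATXN2-luciferase expression after a fluorogenic Gly-Phe-AFC viability readout (25 uM final).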
# ATXN viability = cell viability loss in ATXN counter-screen; S2 cells (HEK-293 line with an ATXN2-luciferase reporter) viability, CellTiter-Fluor protease fluorescence, 24 h; Potency, µM (series often up to 56.7 µM), usual class: cytotoxic; 400,000 tested, 0.49% active; AID 651635; note: nearly all actives have a fitted effect of over 40% in size
# KB-V1 cytotox = KB-V1 MDR subline cytotoxicity; Potency, µM (top dose mostly 46.1 µM), hits mostly cytotoxic; KB-V1 MDR cells viability, CellTiter-Glo, 72 h; 400,000 tested, 3.4% active; note: nearly all actives have a fitted effect of over 60% in size
#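 Compound-treated KB-V1 multidrug-resistant cells, 72 h, 37 degrees C; viability by CellTiter-Glo. Fitted qHTS curves give the values.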
# KB-3-1 cytotox = kills parental KB-3-1 adenocarcinoma cells; KB-3-1 viability, CellTiter-Glo ATP luminescence, 72 h; Potency, µM (titrated, usually from 46.1 µM), hits mostly cytotoxic; 400,000 tested, 1.4% active; AID 1347075; note: nearly all actives have a fitted effect of over 60% in size
#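 Parental KB-3-1 adenocarcinoma cells in phenol-red-free DMEM with 10% FBS were pin-treated with compounds at several concentrations, incubated 72 h at 37 °C, and viability read by CellTiter-Glo luminescence; concentration-effect curves were fitted after normalization.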
# Numbers stand for hits; . = inactive; ? = inconclusive; / = no result shown; ! = not active in a repeat. Calls come from the whole dose curve; as a rule, active = well fitted curve in the direction sought with a large enough effect; inconclusive = small, poorly fitted or top-dose-only effect, or another doubt; inactive = no such curve, though single readings can be large; an effect the other way counts as inactive or inconclusive.
SMILES,HT1080 IDH1KD tx,HT1080NT lethal,ATXN2 expr inh,ATXN viability,KB-V1 cytotox,KB-3-1 cytotox
C[C@@]12C[C@@H](O)[C@H]3[C@@H](CCC4=CC(=O)CC[C@]43C)[C@H]1CC[C@H]2C(=O)CO,/,/,/,.,/,/
CCCCc1cc(=O)oc2cc(C)c(CN3CCCC3)c(O)c12,.,?,.,.,18.4µM,.
O=C(Nc1cccc(-c2csc(-c3ccccc3)n2)c1)c1cccs1,.,?,.,.,14.6µM,.
COc1ccccc1-c1nn2c(-c3cc(C)[nH]n3)nnc2s1,/,/,/,/,.,.
Cc1c(N2C(=O)/C(=C/c3ccc(N(C)C)cc3)N(C)C2=S)c(=O)n(-c2ccccc2)n1C,.,.,.,12.6µM,.,.
Cc1ccc(C)c(N2CCN(C(=O)c3cc4cc5ccc(C)cc5nc4s3)CC2)c1,/,/,.,.,?,.
Nc1nonc1-n1nnc(C(=O)N/N=C/c2ccc(OCc3ccc(F)cc3)cc2)c1COc1ccccc1,?,18µM,.,.,.,.
Nc1ccc(-c2nc3ccc(C(=O)O)cc3s2)cc1,?,.,1.4µM,.,.,.
Cc1cccc(N=C2NN=C(c3ccc4c(c3)OCCO4)CS2)c1,?,?,.,.,.,.
C[C@@H]1CN([C@H](C)CO)S(=O)(=O)c2ccc(Br)cc2O[C@H]1CN(C)C(=O)C1CCCCC1,.,.,?,?,.,?
COc1ccc(Cl)cc1C(=O)Nc1ccc2nc3n(c(=O)c2c1)CCCC3,.,.,.,.,?,.
COCCN1Cc2cccc(C(=O)NCc3ccccn3)c2C1=O,.,.,.,.,.,.
CC(C)CC(=O)NC1CC(=O)N(c2ccc3c(c2)OCCO3)C1 (centres undefined),/,/,.,.,.,.
C=CCC(CC=C)(CNC(=O)C(=O)Nc1cc(C)ccc1OC)c1ccc(OC)c(OC)c1,/,/,.,.,.,.
CCN(CC)CCC(=O)Nc1cccc2c1C(=O)c1ccccc1C2=O,15µM,18µM,?,.,18µM,?
CC1(C(=O)Nc2ccc(Cl)c(C(F)(F)F)c2)Cc2c(-c3ccc(C(N)=O)cc3)ccnc2O1 (centres undefined),16.4µM,16.4µM,.,?,?,?
CC(C)c1ccc2c(c1)C1(NN=C(c3ccccc3)S1)C(=O)N2 (centres undefined),?,25.9µM,.,?,.,?
Cc1cc(O)c(C(c2ccccc2Cl)N2CCN(c3ccccc3)CC2)c(=O)n1Cc1ccco1 (centres undefined),/,/,/,/,.,.
Cn1nc(-c2ccc(F)cc2)nc2c(=O)n(C)c(=O)nc1-2,/,/,/,/,5.2µM,2.9µM
COc1ccccc1CNC(=O)CCCCn1c(=O)c2ccccc2n(Cc2c(C)cc(C)cc2C)c1=O,/,/,.,.,?,.
CC(C)Cn1c(C(C)C)nc([N+](=O)[O-])c1S(=O)(=O)c1ccc(F)cc1,7.08µM,3.55µM,.,?,?,?
C=CCC[C@H](Cc1ccc(F)cc1)C(=O)OC[C@@H](Cc1c[nH]c2ccccc12)NC(=O)[C@H](CC=C)CC(=O)N(CCO)Cc1ccccc1,?,?,?,20µM,?,?
CCc1ccc(OCC(=O)NC(NC(=S)Nc2ccc(Cl)cc2)C(Cl)(Cl)Cl)cc1 (centres undefined),?,?,?,/,3.66µM,8.2µM
CCCCCCCC(=O)N/N=C(\C)c1ccc(O)cc1O,?,?,.,?,.,?
Cn1nnnc1N=N/C(=N/Nc1ccccc1)c1ccccc1,7.3µM,?,2.5µM,8.9µM,?,.
SMILES,HT1080 IDH1KD tx,HT1080NT lethal,ATXN2 expr inh,ATXN viability,KB-V1 cytotox,KB-3-1 cytotox
CC(=O)c1ccc(-c2ccc(C(=O)Nc3nc(-c4ccccn4)cs3)o2)cc1,10.3µM,?,.,.,?,?
O=C1Nc2ccccc2OC1CC(=O)N1CCN(c2cccc(C(F)(F)F)c2)CC1 (centres undefined),20µM,.,.,.,?,.
COC1CCC2(C)C(=CCC3C4CC(O)CC4(C)CCC32)C1 (centres undefined),.,.,.,.,18µM,.
FC(F)(F)c1cccc(-c2nc3nc(Cl)c(Cl)nc3[nH]2)c1,?,?,/,.,?,2.6µM!
O=C(NCC(c1cccs1)N1CCOCC1)c1cccc([N+](=O)[O-])c1 (centres undefined),?,?,.,.,.,.
Cc1ccc(S(=O)(=O)N2CCCCC2CCNC(=O)C(=O)NCCc2ccco2)cc1 (centres undefined),18µM,10µM,.,.,6.5µM,5.2µM
CCOC(=O)c1c(C)c(C(=O)N2CCN(c3cccc(Cl)c3)CC2)c(C)n1C,.,.,.,.,10µM,.
CCOc1cccc(-c2cnc3cccnn23)c1,.,.,.,.,.,.
COc1ccc2nc(NC(=O)C3CCN(S(=O)(=O)c4cccc5nsnc45)CC3)sc2c1,?,.,?,.,1.6µM,?
CCOc1cc(CNn2cn[nH]c2=S)cc(Cl)c1OCc1ccccc1F,.,.,.,.,16µM,.
C=CCn1c(C)cc(C(=O)CN2NS(=O)(=O)c3ccccc3C2=O)c1C,18µM,16µM,/,?,?,?
CCOC(OCC)c1cn(Cc2ccc(C(=O)c3ccccc3)cc2)nn1,?,?,.,.,?,18µM
CCc1ccc(CNC(=O)C(C)n2ccc3cc(S(=O)(=O)N4CCCCCC4)ccc32)cc1 (centres undefined),/,/,.,?,.,.
Cc1cc(Cl)n2ncc(-c3ccccc3)c2n1,?,18.4µM,.,.,.,.
COc1cc2c(cc1NS(=O)(=O)c1cccc(C#N)c1)n(C)c(=O)n2C,/,/,/,/,.,?
CCOc1ccc(C(=O)Nc2ccccc2N2CCOCC2)cc1,.,.,.,.,.,.
NNC(=O)c1ccc2nc(-c3ccc(Br)cc3)cn2c1,?,18µM,.,?,.,.
COc1ccc(CCNC(=O)c2c(C)oc3ncn(CC(C)C)c(=O)c23)cc1OC,/,/,.,?,.,.
CNC(=S)N/N=C/c1ccccc1Cl,.,.,.,.,.,.
CC(C)N(C(=O)CSc1nnc(NC(=O)c2cccs2)s1)C(C)C,.,.,.,.,23.1µM,.
CCOc1ccc(CCNC(=O)Cc2ccc(NC(=O)C3=C(C)OCCS3)cc2)cc1,.,.,/,.,.,.
O=C(c1ccccc1)c1ccc(Cn2cc(CCCO)nn2)cc1,.,.,.,.,.,.
O=C(Nc1ccccc1-c1nnc(SCc2ccccc2)o1)c1ccccc1,.,.,.,.,15µM,.
